The values below come from PubChem BioAssay (Tox21).

“And” between values parts separate entries of the source, which are not always exact repeats. Identical values can stand only once. Results filed as inconclusive are left out. Where a structure was tested more than once in an assay, its records may differ in their call. The source made the active and inactive calls. Calls come from the whole dose curve; as a rule, active = well fitted curve in the direction sought with a large enough effect in the repeat runs; inconclusive = weak or mixed curves; inactive = no such curve, though single readings can be large; an effect the other way counts as inactive or inconclusive.

A short description of assay [1]: qHTS RealTime-Glo MT Cell Viability Assay in HEK293 cells - 0 hour (AID 1224880). Note: top concentration of the series differs between compounds; nearly all actives have a fitted effect of over 45% in size. In a few lines:
(§1)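 Viable HEK293 cells reduce a cell-permeant prosubstrate; the product diffuses out and is consumed by NanoLuc in the medium to give light. Compounds went in after a 5 h incubation and plates were read over the treatment course.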
(qHTS replaces the single test concentration by a dilution series.)

Assay [2] is described as follows: A CellTox Green Cytotoxicity Assay to monitor cytotoxicity in HEK293 cells - 32 hour (AID 1224881). Note: nearly all actives have a fitted effect of over 40% in size. Note: potency is the fitted concentration of half-maximal effect. The gist of the method:
(§2)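 Fluorescence intensity, read at 0, 8, 16, 24, 32 and 40 h of compound treatment, reflected dye binding to DNA of dead HEK293 cells; compounds (23 nL, DMSO) were added 5 h after plating cells with reagent.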

Assay [3] is described as follows: A CellTox Green Cytotoxicity Assay to monitor cytotoxicity in HepG2 cells - 0 hour (AID 1224882). Note: nearly all actives have a fitted effect of over 35% in size. Note: potency is the fitted concentration of half-maximal effect. In a few lines: (§3)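 Using 1536-well format, dye-containing HepG2 suspension was seeded, allowed 5 h at 37 C/5% CO2, dosed by pintool with compounds, positive and negative controls, and imaged for fluorescence across 40 h.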
The nature of assay [4]: A CellTox Green Cytotoxicity Assay to monitor cytotoxicity in HepG2 cells - 32 hour (AID 1224883). Note: nearly all actives have a fitted effect of over 50% in size. Note: potency is the fitted concentration of half-maximal effect. In a few lines:
as §3

Assay [5] is described as follows: A CellTox Green Cytotoxicity Assay to monitor cytotoxicity in HEK293 cells - 8 hour (AID 1224884). Note: nearly all actives have a fitted effect of over 35% in size. Note: potency is the fitted concentration of half-maximal effect. The gist of the method: as §2
The nature of assay [6]: qHTS RealTime-Glo MT Cell Viability Assay in HepG2 cells - 16 hour (AID 1224885). Note: nearly all actives have a fitted effect of over 50% in size. In a few lines: (§4)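 Cells + NanoLuc/prosubstrate dispensed (600 cells/well) → 5 h at 37 C/5% CO2 → compounds in DMSO transferred → 40 h incubation at 37 C, luminescence read at 0, 8, 16, 24, 32, 40 h.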
Assay [7] is described as follows: qHTS RealTime-Glo MT Cell Viability Assay in HEK293 cells - 24 hour (AID 1224886). Note: nearly all actives have a fitted effect of over 50% in size. Note: potency is the fitted concentration of half-maximal effect. The gist of the method: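 Tox21 10K qHTS, HEK293, 600 cells/well, RealTime-Glo reagent co-dispensed with cells; 5 h preincubation, compound by pintool, 37 C, luminescence at 0–40 h.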
The nature of assay [8]: qHTS RealTime-Glo MT Cell Viability Assay in HEK293 cells - 8 hour (AID 1224887). Note: nearly all actives have a fitted effect of over 50% in size. Note: potency is the fitted concentration of half-maximal effect. In a few lines:
as §1

Assay [9] is described as follows: A CellTox Green Cytotoxicity Assay to monitor cytotoxicity in HEK293 cells - 16 hour (AID 1224888). Note: nearly all actives have a fitted effect of over 35% in size. The gist of the method: as §2
Assay [10] can be described thus: qHTS RealTime-Glo MT Cell Viability Assay in HepG2 cells - 0 hour (AID 1224889). Note: nearly all actives have a fitted effect of over 50% in size. In a few lines:
as §4

As for `CC(=O)/C=C/C1=C(C)CCCC1(C)C`, the Potency result in assay [1], in assay [2], in assay [3], in assay [4], in assay [5] and in assay [6] was “inactive” throughout. In addition, the Potency result in assay [7], in assay [8], in [9] and in [10] was “inactive” throughout.
For `NC(=O)OCC(COC(N)=O)c1ccccc1`, the Potency result in [1], in [2], in [3], in assay [4], in [5] and in [6] was “inactive” in each case. The Potency result in assay [7], in assay [8], in [9] and in assay [10] was “inactive” throughout.
In the case of `CCN(CC)CCOC(=O)c1ccc(N)cc1`, the Potency result in [1], in [2], in [3], in assay [4], in assay [5] and in [6] was “inactive” throughout. In addition, the Potency result in assay [7], in assay [8], in assay [9] and in [10] was “inactive” each time.
In the case of `NC(=O)N1c2ccccc2C=Cc2ccccc21`, the Potency result in assay [1], in assay [2], in assay [3], in assay [4], in assay [5] and in [6] was “inactive” each time. Besides, the Potency entry in assay [7], in assay [8], in [9] and in assay [10] was “inactive” in each case.
Regarding `Cc1c(N(C)C)c(=O)n(-c2ccccc2)n1C`, the Potency entry in [1], in [2], in assay [3], in [4], in assay [5] and in [6] was “inactive” in each case. The Potency entry in assay [7], in assay [8], in assay [9] and in [10] was “inactive” each time.
Regarding `CC(=O)CCC(C)C`, the Potency entry in assay [1], in assay [6], in [7], in assay [8] and in [10] was “inactive” each time. Also, the Potency result in assay [2] was “inactive and 34.7 µM (active)”; in [3] it was “inactive and 38.9 µM (active)”; in [4], “inactive and 38.9 µM (active)”; in [5], “inactive and 38.9 µM (active)”.
For the compound `Cc1c(N(C)CS(=O)(=O)O)c(=O)n(-c2ccccc2)n1C`, the Potency entry in assay [1], in assay [2], in assay [3], in [4], in assay [5] and in assay [6] was “inactive” throughout. Also, the Potency entry in assay [7], in [8], in assay [9] and in assay [10] was “inactive” each time.
For `COc1cc2c(c(OC)c1OC)-c1ccc(OC)c(=O)cc1[C@@H](NC(C)=O)CC2`, the Potency entry in [1], in [2], in assay [3], in assay [5], in assay [6] and in assay [7] was “inactive” each time. The Potency result in [9] and in assay [10] was “inactive” throughout. Moreover, the Potency in assay [4] was 60.9 µM (active) and inactive.
On to `COCCOCCOC`, for which the Potency entry in [1], in assay [2], in assay [3], in assay [4], in assay [5] and in assay [6] was “inactive” throughout. For the same compound, the Potency result in [7], in [8], in assay [9] and in assay [10] was “inactive” each time.
For `O=C(O)CCCCC1CCSS1` (configuration not stated), the Potency entry in assay [1], in [2], in [3], in assay [4], in assay [5] and in [6] was “inactive” each time. Besides, the Potency entry in assay [7], in assay [8], in [9] and in assay [10] was “inactive” throughout.
As to `COc1cc(C=O)ccc1O`, the Potency result in [1], in assay [2], in assay [3], in assay [4], in assay [5] and in assay [6] was “inactive” each time. Moreover, the Potency result in assay [7], in assay [9] and in assay [10] was “inactive” in each case.
As for `COc1cc(O)c(C(=O)c2ccccc2)cc1S(=O)(=O)O`, the Potency result in assay [1], in assay [2], in [3], in [4], in assay [5] and in assay [6] was “inactive” throughout. The Potency entry in assay [7], in [9] and in [10] was “inactive” each time.
Consider `CCCCNC(=O)NS(=O)(=O)c1ccc(N)cc1`, for which the Potency entry in [1], in [2], in assay [4], in [5], in assay [6] and in assay [7] was “inactive” each time. Further, the Potency result in assay [8], in [9] and in assay [10] was “inactive” throughout.
As to `COc1ccccc1O`, the Potency entry in assay [1], in [2], in assay [4], in assay [5], in assay [6] and in assay [7] was “inactive” in each case. The Potency entry in [8], in assay [9] and in assay [10] was “inactive” in each case.
On to `CC(C)=CCC/C(C)=C/CO`, for which the Potency result in [1], in [2], in [3], in assay [4], in assay [5] and in assay [6] was “inactive” each time. The Potency entry in assay [7], in [9] and in [10] was “inactive” throughout.
Regarding `CCn1cc(C(=O)O)c(=O)c2ccc(C)nc21`, the Potency result in assay [1], in [2], in [3], in assay [4], in assay [5] and in [6] was “inactive” in each case. Further, the Potency result in assay [7], in assay [9] and in [10] was “inactive” each time.
As for `O=C(OCc1ccccc1)c1ccccc1`, the Potency entry in [1], in [3], in assay [4], in [5], in [6] and in assay [7] was “inactive” each time. The Potency result in assay [9] and in assay [10] was “inactive” in each case. The Potency in assay [2] was 43.8 µM (active) and inactive.
For the compound `C[C@]12CC[C@@H]3c4ccc(O)cc4C[C@@H](CCCCCCCCCS(=O)CCCC(F)(F)C(F)(F)F)[C@H]3[C@@H]1CC[C@@H]2O` (some centres not stated), the Potency entry in assay [1], in [2], in assay [4], in assay [5], in assay [6] and in assay [9] was “inactive” in each case. Moreover, the Potency result in assay [10] was “inactive”. In addition, the Potency in assay [7] and in [8] was 43.6 µM (active) each time.
As to `NC(=O)N/N=C/c1ccc([N+](=O)[O-])o1`, the Potency result in assay [1], in assay [2], in assay [3], in assay [4], in assay [5] and in assay [6] was “inactive” each time. Also, the Potency entry in [7], in [9] and in [10] was “inactive” in each case.
In the case of `Cc1cccc2ccccc12`, the Potency entry in assay [1], in assay [2], in assay [4], in assay [5], in assay [6] and in [7] was “inactive” each time. In addition, the Potency result in assay [8], in assay [9] and in assay [10] was “inactive” throughout.
As to `CC(C)(C)NCC(O)c1ccc(O)c(CO)c1` (configuration not stated), the Potency entry in [1], in [2], in assay [3], in assay [4], in assay [5] and in [6] was “inactive” each time. Further, the Potency result in assay [7], in assay [9] and in assay [10] was “inactive” in each case.
